# PubChem BioAssay (EPA / NIEHS)
# Values joined by “and” are separate entries in the source; they are usually repeats but may differ in a detail not shown here. Equal values may be shown once. Records with an inconclusive call do not appear. Active and inactive are the calls of the source. How the source made its calls: active means hit-call score of the fitted dose curve at least 0.9, where 1 is the maximum; inconclusive means response in the unintended direction; inactive means score below 0.9.
# What was measured:
# [1] = target: rat Thyrotropin Releasing Hormone Receptor (TRH), Trhr (gene 25570) (UniProt Q01717); test: NVS_GPCR_rTRH: NovaScreen (NVS) G Protein-Coupled Receptor Assay for rat Thyrotropin Releasing Hormone Receptor (TRH) (AID 2283329);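 further: hit means lower bound tracer signal versus DMSO baseline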
# Outline: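 Rat forebrain membranes; radioligand displacement at TRH receptor by filter-based scintillation counting, read 4 h after dosing. Duplicate single-point screen at 25 uM, actives rerun in concentration series; loss of signal relative to DMSO.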
# [2] = target: human Peripheral-type Benzodiazepine Receptor (PBR), TSPO (gene 706) (UniProt P30536); test: NVS_MP_hPBR: NovaScreen (NVS) Membrane Protein Assay for human Peripheral-type Benzodiazepine Receptor (PBR) (AID 2283331);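 further: hits reduce radioligand binding relative to DMSO baseline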
# Outline: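 Radioligand displacement on human colonic cell membranes, 1 h incubation; bound radioactivity by filtration and scintillation counting. Primary screen in duplicate at 25 uM single concentration, actives followed up in concentration series; loss of binding versus DMSO.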
# [3] = target: rat Peripheral-type Benzodiazepine Receptor (PBR), Tspo (gene 24230) (UniProt P16257); test: NVS_MP_rPBR: NovaScreen (NVS) Membrane Protein Assay for rat Peripheral-type Benzodiazepine Receptor (PBR) (AID 2283335)
# Outline: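 Radioligand displacement, rat kidney membrane prep, 1 h exposure, filter-based scintillation read; DMSO baseline, loss-of-signal scored. Primary screen at 25 uM in duplicate, actives followed up in concentration series.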
# [4] = target: Sodium channel protein type 1 subunit alpha (Rattus norvegicus) (UniProt P04774); test: NVS_IC_rNaCh_site2: NovaScreen (NVS) Ion Channel Assay for rat Sodium Channel, Site 2 (NaCh) (AID 2283322);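 further: hit means loss of radioligand binding signal relative to DMSO so AC50 marks displacement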
# Outline: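 Membranes: rat forebrain. Format: competitive radioligand displacement, filter separation, scintillation readout, 1 h exposure. Primary screen in duplicate at 25 uM; actives retested in concentration series.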
# [5] = NVS_IC_rCaBTZCHL: NovaScreen (NVS) Ion Channel Assay for Calcium Channel, Type L, Benzothiazepine Site (CaBTZCHL) (AID 2283337)
# Outline: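 Radioligand binding to the benzothiazepine site of L-type Ca channels in rat cortical membranes (cell-free), 1.5 h after dosing; filter-based scintillation counting. Loss of signal relative to DMSO baseline; primary single-concentration screen at 25 uM, actives then run in concentration series.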
# [6] = target: bovine Estrogen Receptor (ER), ESR1 (gene 407238) (UniProt P49884); test: NVS_NR_bER: NovaScreen (NVS) Nuclear Receptor Binding Assay for bovine Estrogen Receptor (ER) (AID 2283345);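 further: actives lower the bound radioligand count which means they displace the ER ligand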
# Outline: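 Cell-free radioligand binding with bovine uterine membrane extracts, read 18 hours after dosing by scintillation counting. Loss of signal versus DMSO baseline indicates displacement. Primary screen run in duplicate at 25 uM, actives followed in concentration series.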
# Chain of rat Thyrotropin Releasing Hormone Receptor (TRH), Trhr (gene 25570) (Q01717 whole entry, looked up): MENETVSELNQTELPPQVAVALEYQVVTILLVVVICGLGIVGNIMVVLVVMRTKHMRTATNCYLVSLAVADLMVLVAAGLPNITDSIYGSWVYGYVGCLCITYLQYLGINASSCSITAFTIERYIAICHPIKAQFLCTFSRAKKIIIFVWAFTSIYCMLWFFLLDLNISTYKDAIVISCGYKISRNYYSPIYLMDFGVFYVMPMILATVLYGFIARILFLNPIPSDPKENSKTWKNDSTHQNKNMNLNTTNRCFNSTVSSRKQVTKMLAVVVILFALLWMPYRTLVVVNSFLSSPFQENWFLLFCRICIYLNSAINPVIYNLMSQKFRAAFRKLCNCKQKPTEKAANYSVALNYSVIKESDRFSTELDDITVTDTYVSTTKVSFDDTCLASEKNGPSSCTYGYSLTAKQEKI
# Chain of rat Peripheral-type Benzodiazepine Receptor (PBR), Tspo (gene 24230) (P16257 whole entry, looked up): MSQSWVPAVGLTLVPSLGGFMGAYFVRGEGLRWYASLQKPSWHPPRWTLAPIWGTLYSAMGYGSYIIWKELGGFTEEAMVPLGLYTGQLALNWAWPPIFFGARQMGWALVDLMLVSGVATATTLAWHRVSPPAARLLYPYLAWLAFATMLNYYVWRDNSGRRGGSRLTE
# Chain of bovine Estrogen Receptor (ER), ESR1 (gene 407238) (P49884 whole entry, looked up): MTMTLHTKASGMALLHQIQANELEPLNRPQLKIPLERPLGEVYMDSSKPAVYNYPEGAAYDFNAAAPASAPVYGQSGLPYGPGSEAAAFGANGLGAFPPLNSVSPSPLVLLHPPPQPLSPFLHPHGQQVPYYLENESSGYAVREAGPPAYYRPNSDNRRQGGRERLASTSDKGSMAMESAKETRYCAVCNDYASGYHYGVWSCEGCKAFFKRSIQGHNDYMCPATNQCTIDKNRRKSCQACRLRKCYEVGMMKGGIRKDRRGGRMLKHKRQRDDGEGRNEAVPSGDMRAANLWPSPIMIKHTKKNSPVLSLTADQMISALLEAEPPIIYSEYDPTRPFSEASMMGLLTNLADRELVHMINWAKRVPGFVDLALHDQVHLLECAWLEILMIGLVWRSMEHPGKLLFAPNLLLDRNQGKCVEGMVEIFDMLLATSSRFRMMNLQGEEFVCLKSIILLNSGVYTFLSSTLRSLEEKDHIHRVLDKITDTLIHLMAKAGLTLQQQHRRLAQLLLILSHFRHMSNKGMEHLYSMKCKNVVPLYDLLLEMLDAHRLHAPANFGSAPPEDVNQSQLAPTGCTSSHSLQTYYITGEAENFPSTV
# Chain of human Peripheral-type Benzodiazepine Receptor (PBR), TSPO (gene 706) (P30536 whole entry, looked up): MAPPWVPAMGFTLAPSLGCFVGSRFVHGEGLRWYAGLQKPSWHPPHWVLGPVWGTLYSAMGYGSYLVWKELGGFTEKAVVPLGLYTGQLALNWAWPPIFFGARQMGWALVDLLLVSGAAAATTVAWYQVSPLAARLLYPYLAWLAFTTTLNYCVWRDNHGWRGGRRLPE
smiles,measurement,setting,value
OCCN1CCNCC1,outcome,[1],inactive
C=CCOc1nc(OCC=C)nc(OCC=C)n1,outcome,[1],inactive
same,AC50,[2],14.3 µM (active)
same,AC50,[3],6.87 µM (active)
CC(C)=CCC[C@H](C)CC=O,outcome,[4],inactive
Cc1cccc(C)c1C,outcome,[4],inactive
NCCCN1CCOCC1,outcome,[1],inactive
O=C(Cl)c1cccc(C(=O)Cl)c1,outcome,[1],inactive
CC1COc2ccccc2N1C(=O)C(Cl)Cl (configuration not stated),outcome,[1],inactive
same,AC50,[3],11 µM (active) and 9.31 µM (active)
same,outcome,[5],inactive
same,AC50,[6],0.588 µM (active)
O=C=NC1CCC(CC2CCC(N=C=O)CC2)CC1 (configuration not stated),AC50,[4],4.47 µM (active)
CCCC/C=C\CCCCCCCCCC=O,outcome,[1],inactive
CC1=CC(=O)NS(=O)(=O)O1,outcome,[1],inactive
CCCCCCCCCCCCN,outcome,[1],inactive
CCCCCCCCCCCCCCCCCC(=O)OCC(CC)CCCC (configuration not stated),outcome,[3],inactive
